Measurements from the supplement of paper PMC13380429.

System: Vero E6 infected with SARS-CoV-2
Assay: inhibition of SARS-CoV-2 cytopathic effect; higher = more antiviral protection, active = above 15
Settings: 48 h

Measured: inhibition of SARS-CoV-2 cytopathic effect

O=C1C(CC[S+]([O-])c2ccccc2)C(=O)N(c2ccccc2)N1c1ccccc1 (stereo not given) [sulfinpyrazone]
inactive: 1 nM 1.22% | 8.33 nM 1.51% | 100 nM -0.06% | 833.33 nM 0.46% | 10000 nM 0.32%

CNC[C@H](O)[C@@H](O)[C@H](O)[C@H](O)CO [meglumine]
inactive: 1 nM -10% | 8.33 nM -10.3% | 100 nM -6.44% | 833.33 nM -11.4% | 10000 nM -10.1%

O=C1O[C@H](CO)[C@@H](O)[C@H](O)[C@H]1O [gluconolactone]
inactive: 1 nM -1.05% | 8.33 nM 1.67% | 100 nM -0.14% | 833.33 nM -0.97% | 10000 nM -1.07%

CN(C)CCOC(c1ccccc1)c1ccccc1 [diphenhydramine]
inactive: 1 nM 0.83% | 8.33 nM 0.08% | 100 nM -0.85% | 833.33 nM 0.48% | 10000 nM -0.92%

O=C(Nc1ccccc1)c1cc([N+](=O)[O-])ccc1Cl
inactive: 1 nM 1.34% | 8.33 nM 2.14% | 100 nM 0.85% | 833.33 nM -0.67% | 10000 nM -0.39%

CC(=O)OCC1=C(C(=O)O)N2C(=O)[C@@H](NC(=O)CCCC(N)C(=O)O)C2SC1 (stereo not given in full) [cephalosporin-c-zn]
inactive: 1 nM -4.01% | 8.33 nM -0.13% | 100 nM -2.05% | 833.33 nM 3.87% | 10000 nM 1.87%

OCCCNc1ccccc1 [3-anilinopropan-1-ol]
inactive: 1 nM -0.17% | 8.33 nM 2.09% | 100 nM -0.59% | 833.33 nM -0.07% | 10000 nM 1.39%

C[C@]12CC[C@@H]3c4ccc(O)cc4CC[C@H]3[C@@H]1CC[C@@H]2O [estradiol]
inactive: 1 nM 1.43% | 8.33 nM 2.24% | 100 nM -0.69% | 833.33 nM -2.04% | 10000 nM -1.69%

COc1ccc(N2CCOCC2)c2sc(NC(=O)N3CCC(C)(O)CC3)nc12 [tozadenant]
inactive: 1 nM 1.95% | 8.33 nM 8.03% | 100 nM -0.04% | 833.33 nM -0.08% | 10000 nM -2.66%
